# Results filed as inconclusive are left out. The source made the active and inactive calls. Rule for the calls, unless noted: active = hit-call score of the fitted dose curve at least 0.9, where 1 is the maximum; inconclusive = response in the unintended direction; inactive = score below 0.9.
# Assays:
# [1] = biological target: Oxysterols receptor LXR-beta (Homo sapiens) (UniProt P55055); test: ATG_LXRb_TRANS: Attagene TRANS-FACTORIAL HepG2 Assay for human Liver X Receptor beta (LXRb) (AID 2282981); details: HepG2 Attagene TRANS GAL4-LXRb reporter, mRNA
# Chain of Oxysterols receptor LXR-beta (Homo sapiens) (P55055 whole entry, looked up, the tested form may be a part): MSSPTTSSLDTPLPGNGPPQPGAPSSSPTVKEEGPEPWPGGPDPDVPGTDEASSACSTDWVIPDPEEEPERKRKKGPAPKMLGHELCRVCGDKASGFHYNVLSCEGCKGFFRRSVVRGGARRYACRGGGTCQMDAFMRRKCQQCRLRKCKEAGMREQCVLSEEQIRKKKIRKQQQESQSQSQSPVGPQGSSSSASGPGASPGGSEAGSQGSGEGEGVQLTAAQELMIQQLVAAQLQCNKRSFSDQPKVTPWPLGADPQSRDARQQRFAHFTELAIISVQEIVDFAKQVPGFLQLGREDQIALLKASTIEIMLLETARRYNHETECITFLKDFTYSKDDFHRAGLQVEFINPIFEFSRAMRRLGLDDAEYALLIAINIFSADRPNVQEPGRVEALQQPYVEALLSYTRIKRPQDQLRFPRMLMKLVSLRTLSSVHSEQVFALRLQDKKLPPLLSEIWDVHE
# Procedure, shortened: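 Gain-of-signal mRNA reporter endpoint, DMSO as negative control. Transiently transfected HepG2 cells carrying the NR-Gal4 chimera and GAL4-UAS reporter units were treated 24 h; transcripts quantified by RT-PCR and capillary electrophoresis fluorescence.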
# [2] = ATG_M_06_TRANS: Attagene TRANS-FACTORIAL HepG2 Assay for M06 Transcription Factor (Internal Marker) (AID 2282983); details: HepG2 Attagene TRANS M06 internal marker reporter
# Procedure, shortened: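 Measured by capillary electrophoresis of fluorescently labelled RT-PCR products, this endpoint reflects reporter mRNA in HepG2 cells harbouring exogenous NR-GAL4 reporter constructs after 24 h exposure, with DMSO as baseline.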
# [3] = ATG_M_32_TRANS: Attagene TRANS-FACTORIAL HepG2 Assay for M32 Transcription Factor (Internal Marker) (AID 2282984); details: HepG2 Attagene TRANS M32 internal marker reporter;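 note: transcript level of a background control reporter unit measured by RT-PCR and capillary electrophoresis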
# Procedure, shortened: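 Capillary electrophoresis of 6-FAM-labelled reporter fragments gives the signal; data fitted for gain over DMSO negative control. Source: HepG2 cells bearing transient multiple reporter transcription units, 24 h exposure.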
# [4] = biological target: Nuclear receptor subfamily 4 group A member 2 (Homo sapiens) (UniProt P43354); test: ATG_NURR1_TRANS: Attagene TRANS-FACTORIAL HepG2 Assay for human Nuclear Receptor Related Protein 1 (NURR1) (AID 2282985); details: HepG2 Attagene TRANS reporter, mRNA readout
# Chain of Nuclear receptor subfamily 4 group A member 2 (Homo sapiens) (P43354 whole entry, looked up): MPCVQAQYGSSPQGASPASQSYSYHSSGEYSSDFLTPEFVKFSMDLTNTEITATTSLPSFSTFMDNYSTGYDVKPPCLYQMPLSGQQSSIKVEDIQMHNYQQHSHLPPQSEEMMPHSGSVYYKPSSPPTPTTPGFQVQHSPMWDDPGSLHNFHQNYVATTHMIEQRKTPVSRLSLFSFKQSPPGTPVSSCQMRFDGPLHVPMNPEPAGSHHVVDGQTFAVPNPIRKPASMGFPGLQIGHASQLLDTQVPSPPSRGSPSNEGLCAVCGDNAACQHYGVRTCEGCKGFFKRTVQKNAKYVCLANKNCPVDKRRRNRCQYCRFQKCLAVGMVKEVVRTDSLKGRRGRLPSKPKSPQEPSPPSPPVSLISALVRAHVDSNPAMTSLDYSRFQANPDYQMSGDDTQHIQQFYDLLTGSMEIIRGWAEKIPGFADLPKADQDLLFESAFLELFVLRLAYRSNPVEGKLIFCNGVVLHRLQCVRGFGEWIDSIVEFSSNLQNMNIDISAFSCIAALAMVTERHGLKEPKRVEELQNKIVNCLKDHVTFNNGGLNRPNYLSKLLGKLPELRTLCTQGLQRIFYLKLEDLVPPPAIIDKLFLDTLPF
# Procedure, shortened: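 HepG2 / transient MRTU transfection / 24 h compound exposure / RT-PCR + CE fluorescence of reporter mRNA / gain-of-signal vs DMSO.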
# [5] = biological target: Transcriptional activator Myb (Homo sapiens) (UniProt P10242); test: ATG_Myb_CIS: Attagene CIS-FACTORIAL HepG2 Assay for human Myeloblastosis (Myb) Proto-Oncogene Transcription Factor (AID 2282986; active = hit-call score of the fitted dose curve at least 0.9, where 1 is the maximum; inactive = score below 0.9); details: HepG2 Attagene CIS-FACTORIAL Myb reporter transcription; actives raise or lower the signal
# Chain of Transcriptional activator Myb (Homo sapiens) (P10242 whole entry, looked up): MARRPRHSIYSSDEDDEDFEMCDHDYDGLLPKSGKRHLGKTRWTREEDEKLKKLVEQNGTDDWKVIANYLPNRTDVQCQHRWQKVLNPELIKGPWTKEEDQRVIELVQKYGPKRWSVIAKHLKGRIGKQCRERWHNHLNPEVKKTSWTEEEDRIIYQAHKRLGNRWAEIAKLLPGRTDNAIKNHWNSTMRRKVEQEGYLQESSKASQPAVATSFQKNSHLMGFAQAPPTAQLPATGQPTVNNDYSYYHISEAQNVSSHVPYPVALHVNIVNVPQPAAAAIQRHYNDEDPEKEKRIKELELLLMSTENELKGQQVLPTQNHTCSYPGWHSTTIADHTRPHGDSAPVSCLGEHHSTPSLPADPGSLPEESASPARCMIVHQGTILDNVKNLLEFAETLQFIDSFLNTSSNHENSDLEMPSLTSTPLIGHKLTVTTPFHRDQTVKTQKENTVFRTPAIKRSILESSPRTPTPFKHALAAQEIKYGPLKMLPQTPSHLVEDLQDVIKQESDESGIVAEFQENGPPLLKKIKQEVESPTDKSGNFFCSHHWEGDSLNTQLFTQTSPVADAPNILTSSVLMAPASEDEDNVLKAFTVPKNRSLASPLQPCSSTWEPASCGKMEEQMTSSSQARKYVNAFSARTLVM
# Procedure, shortened: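 Steps: transfect HepG2 with cis-regulated reporter units; dose with chemical for 24 h; isolate RNA, reverse-transcribe, PCR-amplify and FAM-label reporter sequences; digest with HpaI; resolve by capillary electrophoresis. Activity fitted in both directions relative to DMSO.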
# [6] = biological target: Nuclear respiratory factor 1 (Homo sapiens) (UniProt Q16656); test: ATG_NRF1_CIS: Attagene CIS-FACTORIAL HepG2 Assay for human Nuclear Respiratory Factor 1 (NRF1) Orphan Gene (AID 2282987; active = hit-call score of the fitted dose curve at least 0.9, where 1 is the maximum; inactive = score below 0.9); details: HepG2 NRF1 cis-element reporter, Attagene multiplex; actives raise or lower the signal
# Chain of Nuclear respiratory factor 1 (Homo sapiens) (Q16656 whole entry, looked up, the tested form may be a part): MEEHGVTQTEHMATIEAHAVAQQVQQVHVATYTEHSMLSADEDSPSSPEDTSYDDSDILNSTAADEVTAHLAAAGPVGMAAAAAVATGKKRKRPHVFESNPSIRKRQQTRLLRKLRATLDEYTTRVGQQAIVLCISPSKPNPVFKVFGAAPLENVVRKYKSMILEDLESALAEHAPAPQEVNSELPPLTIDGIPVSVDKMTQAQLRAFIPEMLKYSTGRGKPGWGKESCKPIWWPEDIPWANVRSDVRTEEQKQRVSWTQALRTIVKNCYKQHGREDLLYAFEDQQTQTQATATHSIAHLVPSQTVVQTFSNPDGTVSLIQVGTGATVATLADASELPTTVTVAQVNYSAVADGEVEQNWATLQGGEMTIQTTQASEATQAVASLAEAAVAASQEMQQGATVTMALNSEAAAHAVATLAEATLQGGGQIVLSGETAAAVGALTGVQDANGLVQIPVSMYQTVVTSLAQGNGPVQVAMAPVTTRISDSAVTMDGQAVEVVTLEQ
# Procedure, shortened: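 Fluorescence intensity of labelled reporter cDNA fragments, resolved by capillary electrophoresis, served as readout for NRF1 cis-element activity. Transiently transfected HepG2 cells were dosed for 24 hours; activity in either direction was fitted against DMSO negative control.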
# [7] = ATG_NFI_CIS: Attagene CIS-FACTORIAL HepG2 Assay for human Nuclear Factor I (NFI) (AID 2282989; active = hit-call score of the fitted dose curve at least 0.9, where 1 is the maximum; inactive = score below 0.9); details: HepG2 cis-regulatory reporter, NFI response element transcription; actives raise or lower the signal
# Procedure, shortened: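 HepG2, transient MRTU, 24 h exposure; RNA→cDNA→PCR→FAM label→HpaI→CE fluorescence. Bidirectional fit, DMSO = baseline.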
# [8] = biological target: Hepatocyte nuclear factor 4-alpha (Homo sapiens) (UniProt P41235); test: ATG_HNF4a_TRANS: Attagene TRANS-FACTORIAL HepG2 Assay for human Hepatocyte Nuclear Factor 4 alpha (HNF4a) (AID 2282982); details: HepG2 HNF4a transactivation reporter, mRNA readout
# Chain of Hepatocyte nuclear factor 4-alpha (Homo sapiens) (P41235 whole entry, looked up, the tested form may be a part): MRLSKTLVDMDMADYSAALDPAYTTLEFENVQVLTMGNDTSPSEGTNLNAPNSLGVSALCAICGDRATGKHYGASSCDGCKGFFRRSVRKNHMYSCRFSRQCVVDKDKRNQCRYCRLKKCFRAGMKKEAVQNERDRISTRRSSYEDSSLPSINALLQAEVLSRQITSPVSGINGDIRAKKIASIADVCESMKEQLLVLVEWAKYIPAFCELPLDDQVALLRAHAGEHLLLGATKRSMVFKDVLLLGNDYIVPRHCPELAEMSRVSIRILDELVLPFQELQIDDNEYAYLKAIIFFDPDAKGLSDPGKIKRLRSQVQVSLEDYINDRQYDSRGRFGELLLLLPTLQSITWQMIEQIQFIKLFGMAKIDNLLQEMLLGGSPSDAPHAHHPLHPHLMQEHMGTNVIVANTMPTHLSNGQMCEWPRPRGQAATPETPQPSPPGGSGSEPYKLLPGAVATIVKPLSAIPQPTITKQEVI
# Procedure, shortened: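 Gain-of-signal mRNA induction, relative to DMSO vehicle, was read after 24 h compound treatment of HepG2 cells bearing transfected GAL4-UAS reporters. Detection used RT-PCR, 6-FAM primer extension and capillary electrophoresis.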
structure (smiles),measurement,setting,value
CC(C)N(C(=O)CCl)c1ccccc1,outcome,[1],inactive
same,outcome,[2],inactive
same,outcome,[3],inactive
same,AC50,[4],149 µM (active)
same,AC50,[5],8.16 µM (active)
same,AC50,[6],49.1 µM (active)
same,AC50,[7],24.3 µM (active)
C=CCN=C=S,outcome,[1],inactive
same,outcome,[3],inactive
same,outcome,[5],inactive
same,outcome,[6],inactive
same,outcome,[7],inactive
O=C(CBr)c1ccc(O)cc1,outcome,[1],inactive
same,outcome,[5],inactive
same,outcome,[6],inactive
same,outcome,[7],inactive
C=C(C)C(=O)OCCCCOC(=O)C(=C)C,outcome,[1],inactive
same,outcome,[8],inactive
same,outcome,[3],inactive
same,outcome,[4],inactive
same,outcome,[5],inactive
same,outcome,[6],inactive
same,outcome,[7],inactive
CC(C)[C@H](C(=O)OC(C#N)c1cccc(Oc2ccccc2)c1)c1ccc(OC(F)F)cc1 (stereo partly specified),outcome,[8],inactive
same,outcome,[2],inactive
same,outcome,[3],inactive
same,outcome,[4],inactive
same,outcome,[5],inactive
same,outcome,[6],inactive
same,outcome,[7],inactive
CCCCC(CC)COC(=O)Cl (stereo unspecified),outcome,[8],inactive
same,outcome,[2],inactive
same,outcome,[3],inactive
same,outcome,[4],inactive
same,outcome,[5],inactive
same,outcome,[6],inactive
same,outcome,[7],inactive
CCN(CCO)CCO,outcome,[1],inactive
same,outcome,[2],inactive
same,outcome,[4],inactive
same,outcome,[5],inactive
same,outcome,[6],inactive
same,outcome,[7],inactive
O=c1[nH]c(=O)n(Cl)c(=O)n1Cl,outcome,[1],inactive
same,outcome,[2],inactive
same,outcome,[3],inactive
same,outcome,[4],inactive
same,outcome,[5],inactive
same,outcome,[7],inactive
N#Cc1ccncc1,outcome,[1],inactive
same,outcome,[8],inactive
same,outcome,[2],inactive
same,outcome,[3],inactive
same,outcome,[4],inactive
same,outcome,[5],inactive
same,outcome,[7],inactive
Nc1ccc(-c2ccccc2)cc1,outcome,[1],inactive
same,outcome,[2],inactive
same,outcome,[3],inactive
same,outcome,[4],inactive
same,outcome,[5],inactive
same,outcome,[6],inactive
same,outcome,[7],inactive
N#Cc1cccnc1,outcome,[1],inactive
same,outcome,[4],inactive
same,outcome,[5],inactive
same,outcome,[6],inactive
same,outcome,[7],inactive
CCCCN(CCCC)C(=S)S,outcome,[1],inactive
same,outcome,[2],inactive
same,AC50,[6],152 µM (active)
same,outcome,[7],inactive
Oc1c(Cl)cc(Cl)cc1Cl,outcome,[1],inactive
same,outcome,[2],inactive
same,outcome,[3],inactive
same,outcome,[5],inactive
CC(C)(c1ccccc1)c1cc(-n2nc3ccccc3n2)c(O)c(C(C)(C)c2ccccc2)c1,outcome,[1],inactive
same,outcome,[2],inactive
same,outcome,[4],inactive
same,outcome,[5],inactive
same,outcome,[7],inactive
O=[N+]([O-])c1cc([As](=O)(O)O)ccc1O,outcome,[1],inactive
same,outcome,[2],inactive
same,outcome,[3],inactive
same,outcome,[6],inactive
same,outcome,[7],inactive
